# L3MBTL1 inh – qHTS Assay for the Inhibitors of L3MBTL1; AlphaScreen L3MBTL1–H3K9me1 peptide binding; Potency, µM (top dose mostly 57.1 µM), without a hit: at the top dose activity, negative = inhibition, actives largely listed as inhibitors; actives 0.66% (n = 230,000); AID 485360, 2010; further: on the % scale 0 is the no-effect control and ±100 the full control effect; nearly all actives have a fitted effect of over 60% in size
#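 Displacement of a biotinylated histone H3(1-15) peptide monomethylated at Lys9 (75 nM) from L3MBTL1 (50 nM) was measured by AlphaScreen after a 30 min room-temperature compound incubation; cefsulodin titration served as intraplate control.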
# HP1b chromo inh – HTS for Inhibitors of HP1-beta Chromodomain Interactions with Methylated Histone Tails. Chromobox protein homolog 1 (Homo sapiens), P83916. AlphaScreen HP1-beta / biotin-H3K9me3 peptide binding. Potency, µM (doses to about 114 µM), inactives show top-dose activity change, negative = inhibition, hits mostly inhibitors. actives 0.56% (n = 390,000). AID 540317, 2011; further: nearly all actives have a fitted effect of over 70% in size
#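 Compound inhibition of the preformed complex between 50 nM HP1-beta and 50 nM biotinylated H3K9me3 peptide was read by AlphaScreen. Buffer was PBS pH 7.4 with 0.01% Tween-20. Incubations ran 30 min at room temperature, with 10 ug/mL donor/acceptor beads.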
# JMJD2A Tudor – qHTS Assay for Inhibitors of JMJD2A-Tudor Domain | actives 4.4% (n = 390,000) | Potency, µM (highest dose often 114 µM), inactives show top-dose activity change, negative = inhibition, most hits filed as inhibitors | AID 504339, 2011 | Lysine-specific demethylase 4A (Homo sapiens), O75164 | AlphaScreen JMJD2A-Tudor / H3K4me3 peptide binding; further: on the % scale 0 is the no-effect control and ±100 the full control effect; nearly all actives have a fitted effect of over 50% in size
# PLK1 PBD inh – qHTS for Inhibitors of PLK1-PDB (polo-like kinase 1 - polo-box domain): Primary Screen | Serine/threonine-protein kinase PLK1 (Homo sapiens), P53350 | Plk1 PBD binding of FITC phosphopeptide, fluorescence polarization | Potency, µM, for inactives: max response, negative = inhibition, most hits filed as inhibitors | actives 2.8% (n = 360,000) | AID 720504, 2013; further: series mostly up to about 57 µM; on the % scale 0 is the no-effect control and ±100 the full control effect; nearly all actives have a fitted effect of over 65% in size
# VDR inh – Inhibitors of the vitamin D receptor (VDR): qHTS; Vitamin D3 receptor (Homo sapiens), P11473; actives 0.93% (n = 400,000); VDR-SRC2-3 peptide fluorescence polarization, 2 h; AID 504847, 2011; Potency, µM, for inactives: max response, negative = inhibition, usual class: inhibitors; further: on the % scale 0 is the no-effect control and ±100 the full control effect
#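 Fluorescence polarization assay of small-molecule disruption of VDR binding to coregulator peptide SRC2-3. Compounds and controls pin-transferred, then read after 2 h incubation at ambient room temperature.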
# BAZ2B block – qHTS Assay for Inhibitors of BAZ2B. Bromodomain adjacent to zinc finger domain protein 2B (Homo sapiens), Q9UIF8. AlphaScreen BAZ2B-H3K14Ac peptide displacement. Potency, µM (series often up to 114 µM), for the others: at the top dose activity change, negative = inhibition, most hits filed as inhibitors. actives 4.4% (n = 360,000). AID 504333, 2011; further: on the % scale 0 is the no-effect control and ±100 the full control effect; nearly all actives have a fitted effect of over 60% in size
#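 AlphaScreen displacement of biotin-H3(5-23)K14Ac peptide (50 nM final) from BAZ2B (50 nM final) in PBS pH 7.4, 0.01% Tween-20; complex preformed 30 min RT, then compounds (top 110 uM) 30 min RT, beads 20 min dark.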
# * = called active by the depositor; ? = inconclusive; · = not tested or not shown; ! = not active in a repeat; [ ] = dose if it differs, or a comment. A selection: hits, their analogues and other compounds. The true share with any hit is near 6.9%. The call rests on the fitted dose curve; in most records, active means well fitted curve in the direction sought with a large enough effect; inconclusive means small, poorly fitted or top-dose-only effect, or another doubt; inactive means no such curve, though single readings can be large; an effect the other way counts as inactive or inconclusive. Potency means the concentration at half of the fitted maximal effect.
SMILES,L3MBTL1 inh,HP1b chromo inh,JMJD2A Tudor,PLK1 PBD inh,VDR inh,BAZ2B block
O=C(O)/C=C/c1ccc(S(=O)(=O)NCc2cccnc2)cc1,·,9.0%,-1.5%[11.4 µM],23.8µM*,?,-14.2%
Cc1cccc2cc(CN(Cc3ccc(F)cc3)C(=O)N3CCOCC3)c3nnnn3c12,-2.7%,?,?,23.8µM*,-13.2%,5.7%
CC(C)CN1CCC(=O)N(C(CSc2ccc(Br)cc2)Cc2ccccc2)CC1 (centres undefined),·,97.3%,24.8%,·,-5.8%,·
Cn1cncc1CNc1ncnc2ccc(-c3ccc4c(c3)OCO4)cc12,·,·,56.2µM*,·,·,·
COc1ccc(OCCCN2CCCCCC2)cc1,·,14.6%,?,-10.6%,-4.7%,-36.4%
C#CCOCCOCCOCCNc1nc(N2CCOCC2)nc(N2CCN(C(=O)[C@H](CCCN=C(N)N)n3cc(C(N)[C@@H](C)CC)nn3)CC2)n1 (some centres undefined),11.1%,28.4%,-19.7%,-0.7%,-4.2%,·
COc1ccc(C2CC(=O)N3CN(C4CCCCC4)CSC3=C2C#N)c(OC)c1 (centres undefined),·,?,3.55µM*,·,?,·
CCCC(C(=O)O)N1C(=O)/C(=C2\C(=O)N(C)c3ccccc32)SC1=S (centres undefined),-0.6%,-36.6%,?,?,-28.9%,44.7µM*
O=C(NC(=S)Nc1cccnc1)c1cccc(Cl)c1,·,·,·,2.8%,·,·
COc1ccccc1C(=O)Nc1nc2ccccc2s1,34.0%[2.29 µM],39.2%,-4.3%,-1.5%,-3.0%,38.4%
Cc1ccc(N=Nc2ccc(O)c3ncccc23)cc1C,·,-5.5%,?,-4.8%,7.3%,-30.1%
CN(C)/C=N/C(=S)Nc1cc(Cl)cc(Cl)c1,-13.8%,29.2%,-6.2%,-12.4%,-6.7%,5.4%
O=C(O)CCN1C(=O)CC(N2C(=O)/C(=C/c3ccc(Cl)cc3)SC2=S)C1=O (centres undefined),0.5%,-6.6%,-32.2%,23.8µM*,-22.5%,-33.3%
COCc1cc(C)nc2c1C(=O)NC(c1ccc(F)cc1)N2Cc1ccccc1 (centres undefined),·,3.7%,-14.6%,·,3.6%,-8.2%
CC(=O)c1cccc(Nc2cc(C)nc3nc(-c4ccccc4C)nn23)c1,·,25.8%,-18.9%,·,4.6%,-9.3%
CC(=O)N=Cc1c(C)c(C#N)c(=O)n(C)c1O,·,33.6%,-15.2%,-18.4%,6.1%,-30.6%
CCN(CC)CCCn1c(=S)[nH]c2cc(OC)c(OC)cc2c1=O,·,20.6%,?,-15.6%,12.5%,-29.7%
Cc1c(Cl)cccc1NC(=O)CSc1nc(=O)[nH]c2c1CCC2,·,-5.3%,-8.4%,·,7.7%,-8.6%
O=c1c2ccccc2cnn1Cc1n[nH]c(=S)n1-c1ccc(F)c(Cl)c1,-8.2%,31.8%,7.94µM*,-6.3%,-3.3%,-24.9%
O=C(Cc1ccccc1)N/N=C/c1cc(Br)cc(Br)c1O,·,43.7%,-16.4%,-25.8%,18.5%,15.4%
Cc1cccc(N2CCN(c3ccc4cc(S(=O)(=O)N5CCC(C)CC5)ccc4n3)CC2C)c1 (centres undefined),·,64.5%,5.5%,·,11.9%,-4.0%
CC(C)(C)C(=O)OCOP(=O)(OCOC(=O)C(C)(C)C)C(C)(Oc1ccc(O)cc1)P(=O)(OCOC(=O)C(C)(C)C)OCOC(=O)C(C)(C)C,·,·,·,·,-2.9%,·
CCN(CC)C1=CC(=O)OC12CCCCC2,1.0%,-22.7%,31.6µM*,10.6µM*,0.8%,-5.9%
COc1cccc(CNS(=O)(=O)c2c(C)[nH]c(C)c2C(=O)N2CCCCC2)c1,·,1.8%,?,29.9µM*,?,-17.5%[57.1 µM]
O=C(Nc1cccc(Cl)c1)c1cc(N=Nc2ccc([N+](=O)[O-])cc2Cl)ccc1O,?,?,4.47µM*,?,-13.1%,2.82µM*
SMILES,L3MBTL1 inh,HP1b chromo inh,JMJD2A Tudor,PLK1 PBD inh,VDR inh,BAZ2B block
Nc1ccccc1C(=O)NNc1c2ccccc2nc2ccccc12,?,17.8µM*,31.6µM*,0.6%,-11.9%,28.2µM*
Cc1ccc(C(=O)NNC(=O)c2ccc(-n3cncn3)c([N+](=O)[O-])c2)cc1,8.5%,28.4%,-2.0%,-4.9%,4.8%,0.5%
O=C1OCc2cccc([N+](=O)[O-])c21,-7.4%,13.4%,-21.4%,-11.1%,-11.9%,2.5%
O=S(=O)(Nc1cccnc1)c1ccccc1,·,19.1%,50.1µM*!,-5.3%,-7.1%,-15.3%
O=C(CC12CC3CC(CC(C3)C1)C2)NCc1ccc(F)cc1,-0.3%,-7.5%,?,29.9µM*,-26.1%,6.0%
CCN(CC)c1ccc(CNCc2cccs2)cc1,-7.9%,-1.4%,?,-5.4%,11.2%,50.1µM*
Fc1ccc(-c2nc(-c3cccs3)[nH]c2-c2ccc(F)cc2)cc1,-20.7%,-15.8%,?,-1.2%,-13.5%,44.7µM*
CC(=O)NCCCN(Cc1ccc(Cl)c(Cl)c1)c1ccc(Br)cn1,·,20.0%,-17.0%,·,-22.5%,·
OCCN1CCN(Cc2ccc3ccccc3c2)CC1,-13.5%,?,20µM*,7.2%,-9.1%,50.1µM*
CCc1cc(SC#N)cc(C)c1NC(=O)CCl,-7.8%,46.8%,-4.8%,11.9µM*,79.4µM*,-23.8%
CCOc1ccc2nc(NC(=O)Cc3cccs3)sc2c1,·,-13.8%,4.8%[11.4 µM],29.9µM*,-1.8%,-0.4%
O=C(O)/C=C/c1ccc([N+](=O)[O-])o1,?,50.1µM*,35.5µM*,?,1.8%,56.2µM*
CCCCCOC(=O)c1ccc(OC(=O)c2sc3ncn(Cc4cccc(F)c4)c(=O)c3c2C)cc1,·,44.4%,5.8%,·,15.1%,12.0%

# Screening results (PubChem)
